Laboratory results reported in the supplement of paper PMC11732987, “Enantioselective OTUD7B fragment discovery through chemoproteomics screening and high-throughput optimisation” (Communications Chemistry, 2025).

Assays:
Experiment in all cases: log2 ratio of Biotin-Ahx-Ub-VS probe labelling (fragment/DMSO); higher = less target engagement (more negative = stronger competition), active = hit call of the paper (q ≤ 0.05, log2 ratio ≤ -1)
Conditions in all cases: compound concentration: 200 uM; treatment time: 3 h
USP34 = USP34 (UniProt Q70CQ2)
In short: (§1)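 HEK293T lysate (495 µg per sample, in Tris/CHAPS/IGEPAL buffer with protease inhibitors) was treated in triplicate with fragment at 200 µM or with DMSO for 3 h. It was then treated with Biotin-Ahx-Ub-VS (0.5 µM final) for 1 h. Labelled DUBs were NeutrAvidin-enriched, digested with LysC and trypsin, and run by diaPASEF LC-MS/MS. Spectronaut label-free quantities were global-median-normalised. Values are average log2 ratios fragment/DMSO by unpaired t-test, using proteins with ≥2 unique peptides.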

USP36 = biological target: T1, USP36 (UniProt Q9P275)
T1 sequence (whole entry): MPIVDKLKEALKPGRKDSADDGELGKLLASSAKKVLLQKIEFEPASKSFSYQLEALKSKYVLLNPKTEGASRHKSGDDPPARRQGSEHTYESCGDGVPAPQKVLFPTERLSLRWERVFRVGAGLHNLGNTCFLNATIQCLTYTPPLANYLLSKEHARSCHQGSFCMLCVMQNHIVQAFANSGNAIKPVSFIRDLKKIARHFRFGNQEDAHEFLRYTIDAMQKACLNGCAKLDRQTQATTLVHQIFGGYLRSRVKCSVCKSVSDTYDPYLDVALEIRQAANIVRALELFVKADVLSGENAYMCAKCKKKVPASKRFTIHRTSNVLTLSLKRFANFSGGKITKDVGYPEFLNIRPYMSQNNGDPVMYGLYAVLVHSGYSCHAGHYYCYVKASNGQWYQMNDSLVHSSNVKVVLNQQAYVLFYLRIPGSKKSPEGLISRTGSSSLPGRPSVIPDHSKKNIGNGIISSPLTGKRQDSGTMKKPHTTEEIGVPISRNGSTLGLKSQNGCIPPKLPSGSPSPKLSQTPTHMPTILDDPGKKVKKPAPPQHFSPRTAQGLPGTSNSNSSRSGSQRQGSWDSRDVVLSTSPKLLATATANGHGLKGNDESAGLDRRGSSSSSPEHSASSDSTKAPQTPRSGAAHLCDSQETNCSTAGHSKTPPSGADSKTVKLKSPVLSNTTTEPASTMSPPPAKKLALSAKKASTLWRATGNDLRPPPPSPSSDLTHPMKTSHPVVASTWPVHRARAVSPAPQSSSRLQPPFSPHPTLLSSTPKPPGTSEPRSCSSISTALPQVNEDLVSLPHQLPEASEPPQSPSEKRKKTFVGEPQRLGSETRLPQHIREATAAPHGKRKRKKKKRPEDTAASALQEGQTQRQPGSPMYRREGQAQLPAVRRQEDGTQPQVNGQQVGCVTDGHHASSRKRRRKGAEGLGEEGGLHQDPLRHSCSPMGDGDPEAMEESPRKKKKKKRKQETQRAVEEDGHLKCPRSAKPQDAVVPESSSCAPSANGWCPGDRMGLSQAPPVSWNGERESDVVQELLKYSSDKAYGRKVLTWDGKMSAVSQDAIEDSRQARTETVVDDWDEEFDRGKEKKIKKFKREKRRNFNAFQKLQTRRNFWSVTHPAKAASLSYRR
In short: as §1

USP38 = biological target: T2, USP38 (UniProt Q8NB14)
T2 sequence (whole entry): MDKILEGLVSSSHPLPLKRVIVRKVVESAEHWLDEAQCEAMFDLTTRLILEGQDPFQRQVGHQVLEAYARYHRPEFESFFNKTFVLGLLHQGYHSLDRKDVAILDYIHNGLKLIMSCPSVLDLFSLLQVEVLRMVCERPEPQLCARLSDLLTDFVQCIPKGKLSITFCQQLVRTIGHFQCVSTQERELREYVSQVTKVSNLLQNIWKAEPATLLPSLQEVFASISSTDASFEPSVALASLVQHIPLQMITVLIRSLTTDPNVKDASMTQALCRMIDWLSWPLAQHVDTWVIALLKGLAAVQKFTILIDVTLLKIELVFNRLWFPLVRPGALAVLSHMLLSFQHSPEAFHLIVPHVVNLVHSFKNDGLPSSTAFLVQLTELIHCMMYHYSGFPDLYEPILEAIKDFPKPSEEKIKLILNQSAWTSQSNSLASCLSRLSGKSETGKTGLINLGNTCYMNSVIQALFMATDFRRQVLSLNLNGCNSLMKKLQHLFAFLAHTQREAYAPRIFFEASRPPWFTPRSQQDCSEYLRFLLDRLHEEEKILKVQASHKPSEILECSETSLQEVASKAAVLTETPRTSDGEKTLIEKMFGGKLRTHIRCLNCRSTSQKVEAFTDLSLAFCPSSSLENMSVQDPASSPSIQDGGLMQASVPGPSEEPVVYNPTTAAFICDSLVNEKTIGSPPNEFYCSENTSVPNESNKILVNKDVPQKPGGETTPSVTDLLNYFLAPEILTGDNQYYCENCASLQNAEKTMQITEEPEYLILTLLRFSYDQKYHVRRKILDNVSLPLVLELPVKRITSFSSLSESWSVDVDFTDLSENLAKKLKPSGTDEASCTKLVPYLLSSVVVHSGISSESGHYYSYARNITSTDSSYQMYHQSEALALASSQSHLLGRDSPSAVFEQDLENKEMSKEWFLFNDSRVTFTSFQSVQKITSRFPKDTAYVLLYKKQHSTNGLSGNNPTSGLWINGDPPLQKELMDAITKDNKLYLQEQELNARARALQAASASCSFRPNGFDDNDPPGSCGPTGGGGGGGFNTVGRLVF
In short: as §1

USP39 = biological target: T3, USP39 (UniProt Q53GS9)
T3 sequence (whole entry): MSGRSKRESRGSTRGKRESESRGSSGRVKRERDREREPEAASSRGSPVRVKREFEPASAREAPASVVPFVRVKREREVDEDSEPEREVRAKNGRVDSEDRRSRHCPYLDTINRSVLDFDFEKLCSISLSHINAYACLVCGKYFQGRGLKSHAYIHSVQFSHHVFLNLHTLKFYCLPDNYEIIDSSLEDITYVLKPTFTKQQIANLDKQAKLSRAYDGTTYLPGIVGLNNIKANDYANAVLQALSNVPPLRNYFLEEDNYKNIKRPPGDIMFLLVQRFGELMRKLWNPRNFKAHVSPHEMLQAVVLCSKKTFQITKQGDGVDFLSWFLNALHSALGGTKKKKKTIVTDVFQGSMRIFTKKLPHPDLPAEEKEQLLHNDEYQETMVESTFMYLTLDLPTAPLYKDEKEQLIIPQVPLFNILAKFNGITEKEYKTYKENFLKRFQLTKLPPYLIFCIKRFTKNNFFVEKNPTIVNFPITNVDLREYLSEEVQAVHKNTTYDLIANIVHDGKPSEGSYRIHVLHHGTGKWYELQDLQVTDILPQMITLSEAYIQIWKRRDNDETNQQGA
In short: as §1

USP4 = biological target: T4, USP4 (UniProt Q13107)
T4 sequence (whole entry): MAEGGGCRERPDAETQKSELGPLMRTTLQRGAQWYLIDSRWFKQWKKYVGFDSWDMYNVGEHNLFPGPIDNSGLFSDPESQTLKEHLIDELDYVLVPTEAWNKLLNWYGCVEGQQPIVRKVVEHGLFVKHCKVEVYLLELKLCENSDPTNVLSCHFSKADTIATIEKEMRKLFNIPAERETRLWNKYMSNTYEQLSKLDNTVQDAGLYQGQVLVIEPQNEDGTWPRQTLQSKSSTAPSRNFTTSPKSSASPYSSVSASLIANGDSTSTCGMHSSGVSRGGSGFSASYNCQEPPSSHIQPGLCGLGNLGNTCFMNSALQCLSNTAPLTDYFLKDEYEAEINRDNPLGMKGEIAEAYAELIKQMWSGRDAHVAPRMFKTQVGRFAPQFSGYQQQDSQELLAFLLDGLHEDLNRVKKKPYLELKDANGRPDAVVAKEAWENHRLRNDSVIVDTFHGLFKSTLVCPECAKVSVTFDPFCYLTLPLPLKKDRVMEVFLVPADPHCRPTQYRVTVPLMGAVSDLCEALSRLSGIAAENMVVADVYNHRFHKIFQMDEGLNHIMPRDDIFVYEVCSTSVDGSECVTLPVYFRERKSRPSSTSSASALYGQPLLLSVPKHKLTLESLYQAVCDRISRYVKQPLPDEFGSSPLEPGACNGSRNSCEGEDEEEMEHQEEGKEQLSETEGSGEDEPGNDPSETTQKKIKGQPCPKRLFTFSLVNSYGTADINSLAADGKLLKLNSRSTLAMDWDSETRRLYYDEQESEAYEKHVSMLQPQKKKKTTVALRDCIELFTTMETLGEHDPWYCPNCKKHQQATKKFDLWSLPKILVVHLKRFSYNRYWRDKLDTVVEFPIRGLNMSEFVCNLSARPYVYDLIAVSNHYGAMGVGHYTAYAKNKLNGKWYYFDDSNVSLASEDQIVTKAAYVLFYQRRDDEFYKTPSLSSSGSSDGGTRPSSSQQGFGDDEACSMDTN
In short: as §1

Measured: log2 ratio of Biotin-Ahx-Ub-VS probe labelling

Chain of USP34 (Q70CQ2 whole entry, the tested form may be a part): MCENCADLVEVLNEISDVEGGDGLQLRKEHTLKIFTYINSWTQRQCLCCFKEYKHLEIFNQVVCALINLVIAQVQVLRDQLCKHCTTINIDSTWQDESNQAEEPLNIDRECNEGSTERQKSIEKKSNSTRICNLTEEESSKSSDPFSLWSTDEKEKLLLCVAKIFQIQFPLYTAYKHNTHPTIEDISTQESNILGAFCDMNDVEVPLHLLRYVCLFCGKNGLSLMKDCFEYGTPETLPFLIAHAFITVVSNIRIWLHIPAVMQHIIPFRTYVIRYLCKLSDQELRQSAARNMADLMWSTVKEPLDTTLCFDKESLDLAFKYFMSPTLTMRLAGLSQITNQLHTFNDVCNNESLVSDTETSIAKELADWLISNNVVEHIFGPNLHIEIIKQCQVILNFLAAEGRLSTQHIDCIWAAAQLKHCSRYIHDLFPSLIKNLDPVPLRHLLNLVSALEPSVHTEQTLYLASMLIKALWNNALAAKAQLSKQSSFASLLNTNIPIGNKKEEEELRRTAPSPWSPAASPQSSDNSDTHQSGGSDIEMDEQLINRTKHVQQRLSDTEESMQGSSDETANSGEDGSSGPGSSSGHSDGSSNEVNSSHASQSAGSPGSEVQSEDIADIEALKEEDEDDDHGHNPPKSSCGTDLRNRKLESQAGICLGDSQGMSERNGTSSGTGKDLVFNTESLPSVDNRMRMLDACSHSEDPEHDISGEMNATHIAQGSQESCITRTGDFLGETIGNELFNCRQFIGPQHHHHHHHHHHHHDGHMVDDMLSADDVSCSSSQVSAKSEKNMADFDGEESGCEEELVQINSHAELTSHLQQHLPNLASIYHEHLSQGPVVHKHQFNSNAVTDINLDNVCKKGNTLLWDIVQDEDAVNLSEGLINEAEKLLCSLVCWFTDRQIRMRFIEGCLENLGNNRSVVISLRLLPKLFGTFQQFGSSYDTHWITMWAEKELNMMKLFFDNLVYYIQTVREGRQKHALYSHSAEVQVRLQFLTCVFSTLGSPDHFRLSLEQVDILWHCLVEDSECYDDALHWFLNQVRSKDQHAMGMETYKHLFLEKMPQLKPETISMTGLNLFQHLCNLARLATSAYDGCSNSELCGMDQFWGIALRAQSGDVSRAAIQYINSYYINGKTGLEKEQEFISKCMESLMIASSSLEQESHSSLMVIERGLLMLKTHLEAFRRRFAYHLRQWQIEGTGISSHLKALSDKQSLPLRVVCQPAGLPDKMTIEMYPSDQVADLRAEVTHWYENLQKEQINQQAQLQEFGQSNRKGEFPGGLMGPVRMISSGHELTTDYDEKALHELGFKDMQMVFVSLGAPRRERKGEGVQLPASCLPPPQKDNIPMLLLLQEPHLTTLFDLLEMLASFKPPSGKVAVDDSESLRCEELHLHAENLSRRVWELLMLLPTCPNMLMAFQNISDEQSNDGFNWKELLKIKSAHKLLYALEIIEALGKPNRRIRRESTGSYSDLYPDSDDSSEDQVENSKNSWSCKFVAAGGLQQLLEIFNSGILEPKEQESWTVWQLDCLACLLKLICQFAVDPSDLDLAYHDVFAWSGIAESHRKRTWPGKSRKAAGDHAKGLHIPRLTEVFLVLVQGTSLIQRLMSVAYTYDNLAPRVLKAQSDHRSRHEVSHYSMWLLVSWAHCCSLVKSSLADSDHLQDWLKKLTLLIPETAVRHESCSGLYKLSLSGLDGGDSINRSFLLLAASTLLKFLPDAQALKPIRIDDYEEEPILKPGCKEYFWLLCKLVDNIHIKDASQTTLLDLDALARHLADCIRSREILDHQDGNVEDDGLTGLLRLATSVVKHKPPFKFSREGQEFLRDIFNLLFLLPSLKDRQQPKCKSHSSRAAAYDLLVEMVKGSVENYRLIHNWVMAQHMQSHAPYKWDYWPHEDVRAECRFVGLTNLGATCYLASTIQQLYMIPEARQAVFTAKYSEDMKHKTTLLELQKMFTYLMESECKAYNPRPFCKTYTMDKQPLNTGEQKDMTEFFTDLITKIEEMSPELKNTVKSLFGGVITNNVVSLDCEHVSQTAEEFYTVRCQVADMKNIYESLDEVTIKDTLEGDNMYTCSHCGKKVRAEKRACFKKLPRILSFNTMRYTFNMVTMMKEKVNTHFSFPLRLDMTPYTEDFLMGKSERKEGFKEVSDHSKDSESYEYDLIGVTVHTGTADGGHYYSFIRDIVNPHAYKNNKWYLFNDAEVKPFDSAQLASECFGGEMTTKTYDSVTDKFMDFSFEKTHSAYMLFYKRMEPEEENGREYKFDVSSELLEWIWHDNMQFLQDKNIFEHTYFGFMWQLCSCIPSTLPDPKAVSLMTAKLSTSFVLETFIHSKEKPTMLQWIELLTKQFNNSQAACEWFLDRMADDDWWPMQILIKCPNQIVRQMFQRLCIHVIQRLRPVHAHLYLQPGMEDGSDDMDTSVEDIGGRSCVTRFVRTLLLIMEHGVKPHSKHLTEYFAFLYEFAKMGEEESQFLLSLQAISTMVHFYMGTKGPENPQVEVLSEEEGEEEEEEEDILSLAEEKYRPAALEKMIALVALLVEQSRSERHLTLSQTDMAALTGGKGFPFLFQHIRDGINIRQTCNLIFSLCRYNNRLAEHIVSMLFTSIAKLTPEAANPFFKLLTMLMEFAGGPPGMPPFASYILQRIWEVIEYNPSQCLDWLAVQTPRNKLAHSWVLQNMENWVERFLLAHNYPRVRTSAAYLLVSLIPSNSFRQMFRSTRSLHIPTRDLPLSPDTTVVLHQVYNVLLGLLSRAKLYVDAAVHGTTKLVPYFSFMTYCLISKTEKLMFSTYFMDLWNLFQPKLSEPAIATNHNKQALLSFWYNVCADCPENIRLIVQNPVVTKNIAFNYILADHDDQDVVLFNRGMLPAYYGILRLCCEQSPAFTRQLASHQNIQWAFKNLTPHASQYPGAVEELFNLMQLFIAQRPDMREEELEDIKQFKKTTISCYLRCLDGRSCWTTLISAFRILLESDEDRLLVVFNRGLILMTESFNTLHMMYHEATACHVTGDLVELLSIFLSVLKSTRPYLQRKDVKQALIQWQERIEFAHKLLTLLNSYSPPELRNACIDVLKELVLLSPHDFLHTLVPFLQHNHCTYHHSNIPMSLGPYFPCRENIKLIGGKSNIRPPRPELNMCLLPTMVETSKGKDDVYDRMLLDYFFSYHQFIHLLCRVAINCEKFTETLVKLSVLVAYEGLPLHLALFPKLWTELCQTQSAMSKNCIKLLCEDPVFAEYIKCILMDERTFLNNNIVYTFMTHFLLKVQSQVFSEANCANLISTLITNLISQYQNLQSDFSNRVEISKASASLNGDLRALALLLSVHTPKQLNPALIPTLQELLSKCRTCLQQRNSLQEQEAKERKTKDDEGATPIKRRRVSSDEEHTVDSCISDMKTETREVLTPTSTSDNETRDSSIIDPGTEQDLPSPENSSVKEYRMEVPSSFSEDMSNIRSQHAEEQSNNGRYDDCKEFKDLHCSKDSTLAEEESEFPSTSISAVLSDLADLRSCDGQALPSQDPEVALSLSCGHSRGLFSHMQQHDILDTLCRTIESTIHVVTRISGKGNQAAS

O=C(CCl)NCc1ccc(Cl)cc1
inactive: USP34 -0.211 | USP36 0.0776 | USP38 -0.0243 | USP39 -0.155 | USP4 0.0847
